# Data from PubChem BioAssay AID2102 (Southern Research Specialized Biocontainment Screening …, 2009).
# About 210 (19%) of roughly 1,100 compounds were called active. A selection follows. Potency and affinity values are given separately. Unmarked numbers belong to inactive results. How the calls were made is not given here.
# Assay: cell viability loss from selected hits – cytotoxicity control for SV40 T antigen inhibitor project, dose response (AID 2102);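 further: cells exposed to compounds for 72 hours; 100% = mean of untreated cell control wells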
# Conditions: Host cell viability cytotoxicity counter-screen; series mostly up to 50 µM; viability: at the top concentration
row,SMILES,viability [%]
1,Oc1ccc(/C=N/NC(=S)NCC2CCCO2)cc1 (stereo not given),91
2,COc1ccc(-c2nc(O)c3cnccn23)cc1,100
3,CCN(CC)c1ccc(NC(=O)c2ccccc2F)cc1,85.1
4,CCN(CC)c1ccc(NC(=O)c2ccco2)cc1,100
5,CC(=O)Nc1ccc(OC(=O)C(CCS(C)(=O)=O)N2C(=O)c3ccccc3C2=O)cc1 (stereo not given),103
6,Oc1cc(O)cc(/C=C/c2ccc(O)c(O)c2)c1,105
7,O=C(O)/C=C/c1ccc(O)c(O)c1,104
8,COc1cc(/C=N/NC(=O)C(C)n2nnc3ccccc32)ccc1O (stereo not given),102
9,O=C(N/N=C/c1ccc(OC(=O)c2ccco2)cc1)c1ccc[n+]([O-])c1,107
10,Oc1ccc(O)c(-c2cnns2)c1,100
11,O=C1CC(c2ccc(O)c(O)c2)Oc2c1ccc(O)c2O (stereo not given),104
12,CC1=C(C)CS(=O)N(S(=O)(=O)c2ccc(Cl)cc2)C1 (stereo not given),103
13,COc1cc(/C=N/Nc2nc3ccccc3[nH]c2=O)ccc1O,111
14,COc1cc(-c2nnc(SCc3cc(=O)oc4cc(O)c(O)cc34)o2)cc(OC)c1OC,82.7
15,COc1cccc(-n2c(=O)c3ccccc3n3c(=S)[nH]nc23)c1,84.8
16,CCN(CC)CCN1C(=O)C(=O)/C(=C(/O)c2ccc(C)cc2)C1c1cccnc1 (stereo not given),121
17,CN=C1S/C(=C\c2ccc(O)c(OC)c2)C(=O)N1C,98.9
18,Cc1occc1C(=O)N/N=C/C=C/c1ccc(N(C)C)cc1,91.2
19,COc1cc(/C=C2/C(=O)NN(c3ccc(Cl)c(Cl)c3)C2=O)cc([N+](=O)[O-])c1O,98
20,Cc1ccc(/C=N\NC(=O)COc2ccc(C)cc2[N+](=O)[O-])cc1,88.8
21,CC(=O)CC1OC(=O)C(Br)=C1NCc1ccccc1 (stereo not given),98.4
22,O=c1[nH]sc2ccccc12,101
23,CN(C)c1ccc(NC(=S)NCC2CCCO2)cc1 (stereo not given),95
24,Cc1[nH]c2ccccc2c1-c1csc(NC(=O)CSCC(=O)O)n1,113

row,SMILES,viability [%]
1,O=C1COc2ccc(N3C(=O)C=CC3=O)cc2N1,126
2,COc1cc(/C=C2\C(=N)N3N=C(S(C)(=O)=O)SC3=NC2=O)ccc1OS(=O)(=O)c1ccc(C)cc1,98.1
3,Cc1cc(-c2n[nH]c(=S)n2/N=C/c2c[nH]c3ccccc23)n[nH]1,92.8
4,Cc1ccc2cc3c(N)[nH]nc3nc2c1,104
5,COC(=O)CSc1nnc(CNc2ccc(OC)cc2)n1C,101
6,C=CS(=O)c1sc(Cl)c(N2CCOCC2)c1[N+](=O)[O-] (stereo not given),102
7,Cc1ccc2oc(=O)c(/C=C(\O)CC(C)C)nc2c1,115
8,Nc1ccc(Nc2nc3ccccc3[nH]2)cc1,104
9,CCOC(=O)C1=C(C)N(c2ccccc2)C(=O)/C1=C\c1ccc(O)c(OC)c1,83
10,COc1ccc(NC2CCCN(C(=O)c3c(C)noc3C)C2)cc1 (stereo not given),110
11,Oc1ccc(/C=N/Nc2ccc(Cl)nn2)cc1O,82.1
12,COc1cc(/C=N/Nc2ccccn2)ccc1O,81.3
13,C=CCNC(=S)NNC(=O)c1cc(O)ccc1O,107
14,CCOc1cc(C(c2c(O)nc(SC)[nH]c2=O)c2c(O)nc(SC)[nH]c2=O)ccc1O,116
15,CCOc1ccc(NCc2nnc(SCC(=O)Nc3cc(C)on3)n2-c2ccc(OC)cc2)cc1,84.5
16,Cc1ccc(CNc2ccc(N3CCOCC3)cc2)cc1,98.8
17,COc1ccc(CNc2ccc(N3CCOCC3)cc2)cc1,93.2
18,CC(=O)N1CCN(c2ccc(NCc3ccc(C)s3)cc2)CC1,86.7
19,Cc1cc(C)n(CCc2nc(-c3ccco3)cs2)n1,85.3
20,Nc1ccc(-c2nc3c(Cl)c(N)ccc3[nH]2)cc1,126
21,Nc1ccc2nc(CCCCCCc3nc4ccc(N)cc4[nH]3)[nH]c2c1,111
22,CC(C)C(C(=O)O)N1C(=O)/C(=C/C=C/c2ccco2)SC1=S (stereo not given),123
23,O=C1NC(=NCc2ccccc2)S/C1=C/c1ccc(O)cc1,89.2
24,C/C(=N/NC(=O)CSc1nc2ccccc2n1C)c1ccc(O)cc1,92.7

row,SMILES,viability [%]
1,COc1ccc(NC2CCCN(C(=O)CCCn3cncn3)C2)cc1 (stereo not given),112
2,O=C1NC(=O)/C(=C/c2ccc(O)cc2)S1,101
3,O=C(O)Cc1c[nH]c2cccc(O)c12,92.2
4,O=C(CCc1ccc(O)c(O)c1)N/N=C/c1cc2c(cc1[N+](=O)[O-])OCO2,91.3
5,COc1ccc(CC(=O)N/N=C(\C)CC(=O)Nc2ccc(N(C)C)cc2)cc1OC,126
6,COc1ccc(/C=N/NC(=O)CCc2n[nH]c(=O)[nH]c2=O)cc1O,105
7,COc1cc(/C=C2\C(=O)NN(c3ccccc3)C2=O)ccc1OCC(N)=O,104
8,O=S1(=O)N=C(Nc2ccc(O)cc2)c2ccccc21,115
9,Cc1nnc(Nc2ccc(O)cc2)[nH]c1=O,110
10,CCOc1cc(/C=N/NC(=O)CCc2n[nH]c(=O)[nH]c2=O)ccc1O,99.8
11,C=CCn1c(SCC(=O)c2ccc(O)c(O)c2)nnc1-c1cccnc1,121
12,CCOC(=O)CNc1c(-c2ccc(O)cc2)nc2ccccn12,90.2
13,O=C(Nc1cccc(N2C(=O)C=CC2=O)c1)c1cccs1,110
14,COc1cc(/C=N/N=C(\N)c2nonc2N)ccc1O,115
15,COc1cc(C=C2C(=O)c3ccccc3C2=O)ccc1O,121
16,COc1cc(-c2cc(=O)c3c(O)c(OC)c(OC)c(O)c3o2)ccc1O,97.4
17,O=C(CC(=O)N/N=C/c1ccc(O)cc1)N/N=C/c1ccc(O)cc1,98.6
18,O=C(N/N=C/c1ccc(O)c(O)c1)N/N=C/c1ccc(O)c(O)c1,98.8
19,Oc1ccc(Nc2nc(Cl)nc(NCc3ccco3)n2)cc1,97.5
20,CCOc1cc(-c2ccc(N)c(OCC)c2)ccc1N,84.3
21,Nc1cc(C(=O)O)ccc1Nc1ccccc1,88
22,Oc1ccc(-c2cn3c(n2)SCC3)cc1O,101
23,COc1cc(/C=C/C(=O)OCC(=O)Nc2ccc(S(N)(=O)=O)cc2)ccc1O,107
24,Nc1ccc2nc(CCCO)[nH]c2c1,125

row,SMILES,viability [%]
1,COc1cc(/C=N/NC(=O)c2cccc([N+](=O)[O-])c2)ccc1O,120
2,COc1cc(C=C(C(C)=O)C(C)=O)ccc1O,103
3,O=c1ccc2cc(O)c(O)cc2o1,96.9
4,O=C(Nc1ccc(O)cc1)/C(=C\c1ccncc1)NC(=O)c1ccccc1,110
5,Cc1nnc(N/N=C/c2c(O)n(-c3cccc(C(F)(F)F)c3)c(=O)c3ccccc23)[nH]c1=O,89.5
6,COc1ccc(-c2cc(=O)oc3c(O)c(O)ccc23)cc1,102
7,O=C1CCCC/C1=C\Nc1ccc(O)cc1,97.2
8,O=c1cc(CN2CCN(Cc3ccccc3)CC2)c2ccc(O)c(O)c2o1,90.2
9,Oc1cnn(-c2ccccc2)c1,112
10,Nc1cc(CN2C(=O)c3ccccc3C2=O)cc(Cl)c1O,94.5
11,COc1cc(/C=N/Nc2ccnc(=O)[nH]2)ccc1O,109
12,COc1ccc(NC2CCCN(C(=O)c3ccc(OC)cc3OC)C2)cc1 (stereo not given),85.2
13,COc1ccc(NC2CCCN(C(=O)CCn3cccn3)C2)cc1 (stereo not given),97.3
14,COc1cc(/C=N/NC(=O)c2c(-c3ccccc3)noc2C)ccc1O,88.4
15,C/C(CC(=O)Nc1ccc2ccccc2c1)=N\NC(=O)c1ccc(O)c(O)c1,97.8
16,O=C(Nc1ccc(O)cc1)C1CC=CCC1 (stereo not given),94
17,CC(C)C(=O)c1ccc(O)c(O)c1,90.9
18,Cc1ccc(S(=O)(=O)N2CCN(CC(=O)N/N=C\c3ccc(O)c(O)c3)CC2)cc1,115
19,CCCSc1nc(O)c(C(c2ccc(OC)c(O)c2)c2c(O)nc(SCCC)n(C)c2=O)c(=O)n1C,104
20,COc1cc(Cn2nnc3ccccc32)ccc1O,91
21,Cc1ccc2c(c1C)NC(C(=O)O)C1CC=CC21 (stereo not given),111
22,CC(/C=N/n1c(-c2n[nH]c3c2CCC3)n[nH]c1=S)=C\c1ccco1,92.1
23,Nc1nc(-c2cccs2)c(NC(=O)c2ccccc2)s1,99.8
24,O=C1CNC(=S)N1CCc1ccc(O)c(O)c1,106

row,SMILES,viability [%]
1,N#CC1=C2SCN(Cc3ccco3)CN2C(=O)CC1c1ccc(Cl)cc1 (stereo not given),98.5
2,Cc1cc(SCC(=O)N/N=C/c2ccc(O)c(O)c2)nc2ccccc12,86.3
3,CCn1c(/C=C/c2ccc(O)c(O)c2)nc2ccccc2c1=O,85.1
4,O=C(CSc1nc2ccccc2o1)N/N=C/c1ccc(O)c(O)c1,90.5
5,O=C(N/N=C/c1ccc(O)c(O)c1)c1cc(-c2ccccc2)nc2ccccc12,99.2
6,O=C1ON=C(c2ccccc2)/C1=C/c1ccc(O)c(O)c1,107
7,O=C1C=CC(=O)N1c1ccc(O)cc1,104
8,Cc1nc(Cl)cc(N/N=C/c2ccc(O)cc2)n1,96.5
9,CCOc1ccc(N2Nc3n[nH]c(N)c3N2)cc1,94.2
10,Cc1c(NC(=O)CN2CCN(c3ccc(O)cc3)CC2)c(=O)n(-c2ccccc2)n1C,96.2
11,O=C1CC(N2CCN(c3ccc(O)cc3)CC2)C(=O)N1Cc1cccs1 (stereo not given),94.6
12,Cc1nc2ccc(N=NN(C)C)cc2[nH]1,96.2
13,O=C(Cn1c(=O)oc2ccccc21)Nc1n[nH]c(=S)s1,96.6
14,Cc1cc(C)c2c(CCl)cc(=O)oc2c1,86.8
15,CCSS(=O)(=O)c1cccc2cccnc12,92.4
16,O=C1/C(=C/c2ccncc2)SC(=S)N1Nc1ccccc1,102
17,CCc1cc2c(Nc3ccc(O)cc3)nc(C)nc2s1,95.3
18,Cc1cc(NC(=O)CN2CCN(c3ccc(O)cc3)CC2)no1,95.5
19,O=C(c1ccc2ncsc2c1)N1CCN(c2ccc(O)cc2)CC1,103
20,COc1ccc(N2CCN(C(=O)CN(c3ccccc3)S(C)(=O)=O)CC2)cc1,89.1
21,CCOC(=O)N1CCN(c2ccc(O)cc2)CC1,97
22,O=C(C1CC1)N1CCN(c2ccc(O)cc2)CC1,103
23,O=C(CCC(=O)N1CCN(c2ccc(O)cc2)CC1)c1cccs1,98.9
24,CNC(=O)c1ccc(-c2sc3nc(N4CCOCC4)c4c(c3c2N)CC(C)(C)OC4)o1,92.8
